The record followed here is ChEMBL document CHEMBL3988442, “University of Dundee, Small-Polar-MMV Screening Library” (2021).

Test [1] addresses T1, Aspartate--tRNA(Asp/Asn) ligase (Mycobacterium tuberculosis (strain ATCC 25618 / H37Rv)) (UniProt P9WFW3).
T1 sequence (whole entry): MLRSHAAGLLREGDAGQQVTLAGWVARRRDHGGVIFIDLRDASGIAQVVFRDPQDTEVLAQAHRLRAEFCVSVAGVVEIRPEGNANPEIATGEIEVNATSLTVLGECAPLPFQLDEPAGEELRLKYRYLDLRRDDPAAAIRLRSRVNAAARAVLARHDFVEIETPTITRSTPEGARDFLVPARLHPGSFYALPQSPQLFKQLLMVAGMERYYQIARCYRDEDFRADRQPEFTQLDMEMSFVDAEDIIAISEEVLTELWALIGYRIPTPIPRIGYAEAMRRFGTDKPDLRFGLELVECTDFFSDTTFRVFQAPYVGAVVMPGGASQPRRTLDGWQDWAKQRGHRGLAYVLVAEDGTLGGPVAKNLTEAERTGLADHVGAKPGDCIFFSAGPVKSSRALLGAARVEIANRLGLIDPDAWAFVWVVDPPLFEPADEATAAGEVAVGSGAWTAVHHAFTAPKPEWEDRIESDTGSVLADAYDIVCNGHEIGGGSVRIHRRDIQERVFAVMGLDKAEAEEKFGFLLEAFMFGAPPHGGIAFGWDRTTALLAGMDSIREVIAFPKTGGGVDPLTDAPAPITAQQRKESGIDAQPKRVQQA
The experiment in a line: Assay for Asp RNA synthetase-1 from Mycobacterium tuberculosis. Type of test: functional. Details: scale not given: direction of the effect not stated beside the values. Conditions: 30 µM.

The target in test [2] is Shiga toxin 2 (Escherichia coli O157:H7) (UniProt P09385+P09386). The experiment in a line: E. coli 0.157:H7 Shiga Toxin SOP - stx2 screening assay. Type of test: functional. Details: scale not given: direction of the effect not stated beside the values. Conditions: 30 µM.

As for `Cc1ccc(CNC2CCN(CCc3ccncc3)CC2)s1`, the Percent Effect in test [1] is -2.55%; in test [2] it was -53.8%.
The like results for `COCCc1noc(CNC2CCSC2)n1` (stereo not given) were, in that order, -5.83% and 6.26%.
The like results for `Cc1nc(C2CCCN(C(=O)CO)C2)cc(N2CCOCC2)n1` (stereo not given) were, in that order, -4.78% and 17.9%.
In the same order, the values of `COCCN1CCN(Cc2noc(C3CC3)n2)CC1C` (stereo not given) are -6.85% and -12.1%.
For `O=C(Nc1ccc(F)cc1)N1C[C@H]2CC[C@@H]1CN(Cc1cccnc1)C2`, the Percent Effect in test [1] is 0.632%; in test [2], -26.1%.
In the same order, the values of `CC(C)Oc1ncccc1CNC(=O)N1CCC1c1ccccc1` (stereo not given) are 0.589% and -9.32%.
In the same order, the values of `CN(Cc1ccccn1)C1CC2(CCN(Cc3cccnc3)CC2)C1` are -2.75% and -14.8%.
The like results for `O=C(NCCN1CCNCC1)c1c(O)c2ccccc2[nH]c1=O` were, in that order, -0.319% and -77.4%.
In the case of `CC(CNC(=O)N1CCN(c2cnccn2)CC1)Cc1cccs1` (stereo not given), the Percent Effect was 0.324% in test [1] and -14.3% in test [2].
The like results for `Cc1ccc2c(c1)C1(CCNCC1)CN2C(=O)CN(C)C` were, in that order, -0.657% and 6.1%.
On to `COCCn1ccc(=O)c(OCC(=O)Nc2cccc(C(C)=O)c2)c1C`, for which the Percent Effect in test [1] is -4.27%; in test [2], -43.8%.
The like results for `CS(=O)(=O)NCC1CCCN(Cc2ccc(F)c3cccnc23)C1` (stereo not given) were, in that order, 5.29% and -44.4%.
Regarding `CCc1ccsc1C(=O)N1CCN(CC(O)CC)CC1` (stereo not given), the Percent Effect in test [1] is 1.06%; in test [2] it was -26.4%.
In the same order, the values of `Cc1nc(CC(=O)N2CCCCC2c2ccn3ccnc3n2)cs1` (stereo not given) are -0.0744% and 4.13%.
The like results for `CCc1nc2ccccc2c(=O)n1CC1(O)CCN(S(C)(=O)=O)CC1` were, in that order, 4.54% and -2.21%.
The like results for `CC(C)N(CC(N)=O)Cc1csc(Cc2ccccc2)n1` were, in that order, 0.228% and 12%.
In the case of `CC1CCN(S(=O)(=O)NCc2ccccc2Cn2cncn2)CC1`, the Percent Effect in test [1] was -6.51%; in test [2] it was 4.16%.
The like results for `O=C(Cn1cc(C(=O)O)ccc1=O)Nc1ccc(Cl)cc1F` were, in that order, -4.96% and -33.4%.
The like results for `CCc1nc(C2CCCN2Cc2nccn2Cc2ccccc2)no1` (stereo not given) were, in that order, -2.22% and 12.2%.
The like results for `O=C(NCC1CCOC1)c1cc(-c2cccc(Cl)c2)on1` (stereo not given) were, in that order, 1.64% and -6.35%.
On to `COCc1nc(C(=O)N2CCCC(n3cccn3)C2)cs1` (stereo not given), for which the values for the Percent Effect in test [1] and in test [2] were -1.71% and -22.6%, respectively.
The like results for `Cc1cnn(CCC(=O)N2CCN(c3ncccc3Cl)CC2)c1` were, in that order, -7% and 13.3%.
The like results for `CCC1CN(C(=O)NCCOc2ccc3c(c2)OCO3)CCO1` (stereo not given) were, in that order, -0.509% and -17.6%.
In the same order, the values of `CC(NC(=O)Nc1cc(F)ccc1N1CCCCC1)c1nncn1C` (stereo not given) are -3.23% and 20.1%.
With `Cc1cc2c(=O)n3c(nc2s1)CCN(C(=O)c1cnn(C)c1C)CC3`, the values for the Percent Effect in test [1] and in test [2] were 0.849% and 5.44%, respectively.
In the same order, the values of `COCCn1ccc(NC(=O)Nc2ccc(C(N)=O)c(F)c2)n1` are 2.25% and -3.67%.
Consider `CNc1cc(C2CCCN2Cc2ccccc2C(=O)O)ccn1` (stereo not given), for which the results for the Percent Effect in test [1] and in test [2] were -0.938% and -8.27%, respectively.
The like results for `Cc1ccc(NC(=O)NC(C)C(=O)N2CCS(=O)(=O)CC2)cc1` (stereo not given) were, in that order, 1.19% and 12.8%.
The like results for `CCN1CCC2(CCC(=O)N2Cc2cccc(C)n2)CC1` were, in that order, -3.94% and 1.16%.
In the same order, the values of `Cc1cccc(OCCNC(=O)CN2CCCC2Cn2cccn2)c1` (stereo not given) are -1.71% and -0.164%.
Consider `CN(C)C(=O)N1C[C@@H]2CC[C@H](C1)N(C(=O)CCCn1cncn1)C2`, for which the Percent Effect in test [1] came to 1.35%; in test [2], 4.19%.
The like results for `CC(C)(C)C(=O)NCCn1ccc(-c2ccncc2)n1` were, in that order, -3.08% and -20%.
The like results for `CC(C)(C)n1cc(C(=O)N2CCN(Cc3ccsc3)CC2)cn1` were, in that order, -3.48% and 30.7%.
The like results for `COCC1CN(C(=O)CNC(C)=O)Cc2ncnn2C1` (stereo not given) were, in that order, 0.773% and -26.6%.
As for `CN(C)CCN(Cc1cccc(C(F)(F)F)c1)C(=O)c1cc[nH]n1`, the Percent Effect in test [1] was 0.947%; in test [2] it was -18.8%.
In the same order, the values of `O=C(CCc1ccccc1)Nc1ncccc1OC(F)F` are -3.26% and -5.61%.
In the same order, the values of `Cc1nc(C)n(CC2CCCN(c3ncnc4sccc34)C2)n1` (stereo not given) are 1.08% and 21.2%.
`CC(C)(C)N1CCCN(C(=O)c2csc(S(N)(=O)=O)c2)CC1`: the results for the Percent Effect in test [1] and in test [2] were -2.95% and -17.3%, respectively.
In the same order, the values of `CC1CN(C(=O)CN(Cc2ccco2)C2CC2)CCO1` (stereo not given) are 3.17% and 18.9%.
On to `CC1CCCN(CCNC(=O)c2ccn(-c3ccccc3)n2)C1` (stereo not given), for which the Percent Effect was 5.86% in test [1] and -20.3% in test [2].
For `CCCNC(=O)Cn1cc(-c2ccccc2)cn1`, the Percent Effect is -2.52% in test [1] and -0.0685% in test [2].
The like results for `CC(C)CCn1c(=O)nc2n1C(=O)N(c1ccc(F)cc1)C2` were, in that order, -0.24% and -15.1%.
In the same order, the values of `Cc1cnn(CC2CCCN2Cc2cc(=O)n3cccc(C)c3n2)c1` (stereo not given) are 3.68% and 8%.
With `CCN(CC)C(=O)CCNC(=O)N1CCC(c2ccccc2)C1` (stereo not given), the figures for the Percent Effect in test [1] and in test [2] were -1.42% and -20.3%, respectively.
The like results for `Cc1ncsc1C(=O)N(C)CCc1ccncc1` were, in that order, -1.68% and 19.9%.
The like results for `Cn1ccc2c(C(=O)N3CCC(C(N)=O)CC3)cccc21` were, in that order, 0.465% and -43.9%.
For `Cc1cc(F)c(S(=O)(=O)NCCCN2CCC(O)CC2)cc1F`, the Percent Effect was 11.3% in test [1] and -69.6% in test [2].
In the same order, the values of `CCc1nccn1C1CCCN(C(=O)c2csc(COC)n2)C1` (stereo not given) are 4.12% and -14.9%.
Take `Cc1ncncc1C(=O)Nc1cnn(CC(=O)NC2CCCC2)c1`: the Percent Effect was -6.25% in test [1] and -10.6% in test [2].
Consider `COCCO[C@H]1CCN(C(=O)c2ccno2)[C@H]1Cc1cnn(C)c1`, for which the results for the Percent Effect in test [1] and in test [2] were -3.56% and -13.7%, respectively.
